Source: PubChem BioAssay AID1117361 (Southern Research Institute, 2015)
The campaign covered roughly 3,600 compounds. About 900 (25%) were called active. Only a sample is shown. Measured potencies and affinities stand elsewhere. Unmarked numbers belong to inactive results. No rule for the calls is given here.

Target: Protein Tat (Human immunodeficiency virus type 1 group M subtype B (isolate HXB2)) (UniProt P04608)
Assay: HIV-1 Tat–TAR interaction blockers – biochemical, fluorescence polarization, FAM-labeled TAR RNA, counter-screen for Vif-APOBEC3G degradation inhibitor project, dose response (AID 1117361)
Settings: Tat-TAR RNA binding; series mostly up to 100 µM; inhibition: at the top concentration

Row | SMILES | outcome | inhibition
1 | CN1CCN(S(=O)(=O)Cc2ccc(Cl)cc2)CC1 | inactive | –
2 | O=C(NCc1ccccc1)/C(=C/c1ccc(OC(F)F)cc1)c1ccccc1 | inactive | –
3 | O=C(CCS(=O)(=O)c1ccc(Br)cc1)N1CCN(c2ccc(F)cc2)CC1 | – | 4.12%
4 | Cc1ccc(C(C)C)c(OCCCN2CC(C)OC(C)C2)c1 (configuration not stated) | – | 0.68%
5 | COC(=O)c1ccccc1NC(=O)C(C)Oc1ccccc1 (configuration not stated) | inactive | –
6 | COC(=O)c1ccccc1NC(=O)CSCC(=O)Nc1ccccc1 | – | 9.46%
7 | Cc1nnc(-c2cnn(C)c2N)n1Cc1ccc(Cl)cc1 | – | 2.7%
8 | COc1cc(/C=C2\CC/C(=C\c3cc(OC)c(O)c(OC)c3)C2=O)cc(OC)c1O | inactive | –
9 | COc1cc(C(=O)OCCN2CCCCC2)ccc1O | inactive | –
10 | CC12C(=O)N(c3ccccc3C(=O)O)C(=O)C1C1C=CC2C1 (configuration not stated) | inactive | –
11 | Cc1nc2ccccc2c2oc(C(=O)N3CCN(C(=O)c4ccco4)CC3)cc12 | inactive | –
12 | Cc1cc(C(=O)N2CCN(CCc3ccccc3)CC2)no1 | inactive | –
13 | CC(=O)c1c(C)[nH]c(C(=O)Nc2ccc(C)c(C)c2)c1C | – | 6.14%
14 | CN(C)c1ccc(/C=C/C#N)cc1 | inactive | –
15 | CCC(C(=O)Nc1cc(C(=O)O)ccc1C)c1ccccc1 (configuration not stated) | inactive | –
16 | Cc1ccc(S(=O)(=O)N2CCCCC2)cc1C(=O)Nc1ccc2cn[nH]c2c1 | – | 1.35%

Row | SMILES | outcome | inhibition
17 | CCC(C)NC(=O)Cc1cn(C)c2ccccc12 (configuration not stated) | inactive | –
18 | CCc1nnc(NC(=O)CC(CN(C)S(=O)(=O)c2ccccc2)c2ccccc2)s1 (configuration not stated) | – | 3.38%
19 | C#CCSc1nnc(-c2sc3ccccc3c2Cl)o1 | inactive | –
20 | Cc1ccc(NC(=O)CCC(=O)NNC(=O)COc2cccc3ccccc23)c(C)c1 | – | 6.08%
21 | O=C(CCn1c(=S)oc2ccccc21)Nc1ccc2c(c1)OCCO2 | inactive | –
22 | O=C(CCCCCN1C(=O)c2ccccc2C1=O)Nc1nccs1 | – | 1.67%
23 | O=C(O)CCCN1C(=O)/C(=C\C(Cl)=C\c2ccccc2)SC1=S | inactive | –
24 | CCCCOC(=O)CCCN1C(=O)/C(=C2\SC(=S)N(CCCC(=O)OCCCC)C2=O)SC1=S | inactive | –
25 | CCc1ccccc1NNC(=O)CCc1ccccc1 | inactive | –
26 | CN(CC(=O)Nc1ccccc1Cl)C(=O)Cn1cc(C(F)(F)F)cc(Cl)c1=O | – | 0.33%
27 | Cc1ccc(C)c(NC(=O)CSc2ncnc3nc[nH]c23)c1 | – | 4.09%
28 | CC(C)(C)c1ccc(-c2nnc(SCCC#N)n2C2CCCC2)cc1 | inactive | –
29 | Cc1nc(C)c2c(c1C(F)(F)F)-c1ccccc1C2(F)F | inactive | –
30 | O=c1[nH][nH]c(=O)c2nc(Nc3ccccc3)ncc12 | inactive | –
31 | CCc1nc(NCC2CCCN2CC)c2nnn(Cc3ccccc3F)c2n1 (configuration not stated) | – | 16.2%
32 | CCN1CCN(C(=O)C2COc3ccccc3O2)CC1 (configuration not stated) | inactive | –
